# Measurements taken from PubChem BioAssay AID489028 (Sanford-Burnham Center for Chemical Genomics, 2010).
# Screen size: about 10,000 compounds; about 5,600 (56%) were called active. Rule as the data show it: active = inhibition above about 40%; inactive = the rest. The set was probably picked from earlier hits. Not all results are given here.
# Target: Protein Mdm4 (Homo sapiens) + E3 ubiquitin-protein ligase Mdm2 (Homo sapiens) (UniProt O15151+Q00987)
# Assay: inhibition of human Mdm2/MdmX pairing – luminescence, single concentration, confirmation (AID 489028)
# Conditions: Mdm2-MdmX binding, luminescent assay; at 8 µM; hits give high values
# Chain of Protein Mdm4 (Homo sapiens) + E3 ubiquitin-protein ligase Mdm2 (Homo sapiens) (O15151 whole entry, looked up): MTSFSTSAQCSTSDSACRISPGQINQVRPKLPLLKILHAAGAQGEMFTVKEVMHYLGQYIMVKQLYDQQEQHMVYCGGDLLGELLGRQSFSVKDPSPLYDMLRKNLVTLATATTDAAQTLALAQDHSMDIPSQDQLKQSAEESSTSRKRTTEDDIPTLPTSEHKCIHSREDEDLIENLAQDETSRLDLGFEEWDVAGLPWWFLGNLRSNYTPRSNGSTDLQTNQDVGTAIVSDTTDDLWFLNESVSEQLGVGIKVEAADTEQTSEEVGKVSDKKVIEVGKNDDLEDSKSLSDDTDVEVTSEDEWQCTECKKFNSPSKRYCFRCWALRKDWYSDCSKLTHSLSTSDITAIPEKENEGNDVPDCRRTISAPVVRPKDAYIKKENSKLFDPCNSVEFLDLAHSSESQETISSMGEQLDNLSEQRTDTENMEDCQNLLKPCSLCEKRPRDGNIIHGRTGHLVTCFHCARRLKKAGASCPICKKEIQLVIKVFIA
# Chain of Protein Mdm4 (Homo sapiens) + E3 ubiquitin-protein ligase Mdm2 (Homo sapiens) (Q00987 whole entry, looked up): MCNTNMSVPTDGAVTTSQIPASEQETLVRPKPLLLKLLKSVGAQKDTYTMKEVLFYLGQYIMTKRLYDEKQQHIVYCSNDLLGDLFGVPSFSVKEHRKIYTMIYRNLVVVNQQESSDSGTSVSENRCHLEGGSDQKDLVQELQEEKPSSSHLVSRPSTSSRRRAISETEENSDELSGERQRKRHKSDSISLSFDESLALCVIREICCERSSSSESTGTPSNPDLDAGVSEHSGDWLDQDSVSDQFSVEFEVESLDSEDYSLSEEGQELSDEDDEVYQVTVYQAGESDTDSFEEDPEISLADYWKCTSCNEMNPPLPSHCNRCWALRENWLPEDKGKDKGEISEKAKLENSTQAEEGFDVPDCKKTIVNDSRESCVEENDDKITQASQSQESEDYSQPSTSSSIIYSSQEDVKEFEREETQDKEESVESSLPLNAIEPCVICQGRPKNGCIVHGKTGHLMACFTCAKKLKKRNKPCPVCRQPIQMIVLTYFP
row,SMILES,inhibition
1,N#Cc1c(N)nc2c3c(sc(=N)c2c1N)NC(=O)CC3c1ccccc1Cl (centres undefined),2.45% (inactive)
2,Cc1cccc(NC(=S)NCc2ccc3[nH]c4c(c3c2)CCCC4)c1,10.7% (inactive)
3,O=[N+]([O-])/C=C/c1ccc2c(ccn2Cc2ccccc2)c1,52.9% (active)
4,COc1ccccc1N(CC(=O)N/N=C(\C)c1ccccc1O)S(=O)(=O)c1ccc(C)cc1,60.6% (active)
5,CC(C)(C)Nc1nc(-c2ccccn2)nc2ccccc12,85.5% (active)
6,O=C(Nc1ccncc1)c1c(F)cccc1F,61.9% (active)
7,CCOC(=O)c1ccc(NC(=O)c2c(NCc3ccccc3)[nH]c(=O)[nH]c2=O)cc1,12.4% (inactive)
8,Cc1cccc(NS(=O)(=O)c2ccc(-c3cnc(C4CC4)o3)cc2)c1,47% (active)
9,CC(=O)Oc1c(C(=O)c2nnc(C)o2)c(=O)n(Cc2ccccc2)c2ccccc12,55% (active)
10,Cc1cc(C)c2c(-c3ccc(F)cc3)c(C#N)c(=O)n(C)c2n1,12% (inactive)
11,CSc1nc(-c2ccccc2)nc(C(Cl)Cl)n1,98.6% (active)
12,Cc1cc2oc3ccc(NCCC4CCCN4C)cc3c(=O)c2cc1C (centres undefined),1.8% (inactive)
13,C=CCN(CC=C)S(=O)(=O)c1ccc(C(=O)Nc2nc3c(s2)CCc2ccccc2-3)cc1,24.2% (inactive)
14,Cc1ccc2sc(N(CCN(C)C)C(=O)/C=C/c3cccs3)nc2c1C,4.55% (inactive)
15,Cc1ccccc1NC(=O)CSc1nc2ccc(Nc3nc(N4CCOCC4)nc(N4CCOCC4)n3)cc2s1,35.7% (inactive)
16,CCN(CC)c1ccc(/C=N/NC(=O)c2cnccn2)c(O)c1,79% (active)
17,C=C(C)COc1ccc(-c2n[nH]c(C)c2-c2ccccc2OC)c(O)c1,18.3% (inactive)
18,CC(=NCC1CCCO1)c1c(O)[nH]c(=O)[nH]c1=O (centres undefined),7.4% (inactive)
19,CCN1CCN(c2nc(Nc3cc(OC)ccc3OC)nc(Nc3cc(OC)ccc3OC)n2)CC1,12.1% (inactive)
20,O=C(CCCN1C(=O)/C(=C\c2ccco2)SC1=S)Nc1cccc2ccccc12,94.5% (active)
21,Cc1ccsc1C(=O)OCC(=O)c1cc(C)n(CC2CCCO2)c1C (centres undefined),94.5% (active)
22,Cc1ccnc(NC(=O)C2CCN(S(=O)(=O)c3c(C)c(C)cc(C)c3C)CC2)c1,69.8% (active)
23,Cc1cc(C(=O)COC(=O)CNC(=O)c2ccc(F)cc2)c(C)n1Cc1ccco1,72.7% (active)
24,C=CCn1c(C)cc(C2=NNC(=NCC)SC2)c1C,98.1% (active)
25,COc1cc(SC)ccc1C(=O)Nc1nc(C)cs1,57.5% (active)
26,CCOc1cc(NC(=O)c2ccco2)c(OCC)cc1NC(=O)COc1ccccc1,25.9% (inactive)
27,COc1ccc(OC)c(NC(=O)c2sc3nc(C)cc(C)c3c2N)c1,15.5% (inactive)

row,SMILES,inhibition
1,COCCCNc1nc2c(-c3cccc(C)c3)nnn2c2ccc(Cl)cc12,67% (active)
2,Cc1c(CN2CCC(CO)(CCOc3ccccc3)CC2)[nH]c2ccc(Cl)cc12,75.5% (active)
3,Cc1nc(/N=C(\N)NC(=O)NC2CCCCC2)nc2ccccc12,43.9% (active)
4,COc1ccc2c(c1OC)C(=O)OC2Nc1nc(-c2ccccc2)cs1 (centres undefined),73.8% (active)
5,Cc1cccc(-n2c(C)cc(/C=N\NC(=O)c3cccs3)c2C)c1,40.1% (active)
6,CCC(c1nnnn1C1CCCC1)N(Cc1cccs1)Cc1cc2cccc(C)c2[nH]c1=O (centres undefined),13.8% (inactive)
7,CCC(C)N1C(=O)S/C(=C/c2ccc(Sc3nc4ccccc4[nH]3)o2)C1=O (centres undefined),23.9% (inactive)
8,CC[C@]1(C(=O)OC)[C@H]2C(=O)N(Cc3ccccc3)C(=O)[C@H]2[C@H]2CN=C(SCc3ccc(C#N)cc3)N21,98.8% (active)
9,COc1ccc(Nc2oc(-c3ccccc3Cl)nc2C#N)cc1,42.7% (active)
10,Cc1cccc(-c2nc3ccc(C(=O)NCCN4CCN(C)CC4)cc3nc2-c2cccc(C)c2)c1,28.6% (inactive)
11,O=C(Nc1ccccc1Cl)/C(Cl)=C(\Cl)S(=O)c1ccccc1 (centres undefined),100% (active)
12,Cc1[nH]c(=O)c(C(=O)/C=C/c2ccccc2)c2c1CCCC2,99.5% (active)
13,COc1ccc(C(=O)O/N=C(\N)Cc2ccc(Cl)cc2Cl)cc1OC,97.6% (active)
14,O=C(NCC1CCCO1)c1cc2c([nH]c3ccccc32)c(-c2ccc(F)cc2)n1 (centres undefined),61.5% (active)
15,COc1cc(NC(=O)c2ccccc2NS(=O)(=O)c2ccc(Cl)s2)cc(OC)c1,76.4% (active)
16,CC(C)n1cnc2c(NCc3ccccc3)cc(N[C@@H](CO)Cc3ccccc3)cc21,32.5% (inactive)
17,O=C(/C=C/c1ccccc1)Nc1nnc(SCC(=O)c2ccc3ccccc3c2)s1,2.95% (inactive)
18,CCCc1ccc(OCC(=O)NNC(=S)NC(=O)c2ccco2)cc1,23.9% (inactive)
19,CS(=O)(=O)c1ccc(-c2nnn(CC(=O)Nc3ccc4c(c3)OCCO4)n2)cc1,-2.65% (inactive)
20,Cc1cc(Nc2cc(N3CCN(C)CC3)nc(Sc3ccc(NC(=O)C4CC4)cc3)n2)n[nH]1,82% (active)
21,O=C(Nc1ccc2ccccc2c1)Nc1ccc2snnc2c1,47.5% (active)
22,O=S(=O)([N-]c1nc2ccccc2nc1-[n+]1ccc(Cc2ccccc2)cc1)c1ccc(Br)s1,60% (active)
23,O=C(Nc1nnc(-c2ccccc2)o1)c1cc(-c2cccs2)nc2ccccc12,29.7% (inactive)
24,Cc1ccc(Cc2cnc(NC(=O)/C(C#N)=C/c3ccc(-c4cccc([N+](=O)[O-])c4)o3)s2)cc1,6.4% (inactive)
25,OCCNc1nc(Nc2ccc(Cl)c(Cl)c2)nc2ccccc12,69.5% (active)
26,COC(=O)c1ccc(NC(=O)c2cc(Cl)ccc2OC)cc1,3.8% (inactive)
27,Oc1c(CN2CCN(c3ccc(F)cc3)CC2)cc(Cl)c2cccnc12,85.5% (active)
